Compound activity: PubChem, National Center for Advancing Translational Sciences (NCATS)
Pf growth 48h: P. falciparum growth inhibition at 48 hours (one generation). Potency, µM (doses to about 28.7 µM), hits mostly inhibitors. actives 5.9% (n = 310,000). P. falciparum luciferase growth in erythrocytes, 48 h
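Cell-based growth assay: transgenic P. falciparum expressing firefly luciferase, cultured in red cells within RPMI 1640 containing 0.5% w/v Albumax, 24 mM bicarbonate and gentamycin. A drop in luciferase activity indicates inhibition.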
Sm TGR block: blocks Schistosoma mansoni thioredoxin glutathione reductase; Q962Y6; purified TGR, DTNB reduction, TNB absorbance 405 nm; Potency, µM (highest dose often 114 µM), usual class: inhibitors; actives 3% (n = 360,000); AID 485364; also: nearly all actives have a fitted effect of over 60% in size
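TGR 20 nM + NADPH 100 uM (dispensed conc.), cpd preinc 15 min RT; start with NADPH (500 uM addition) then DTNB (15 mM addition). Kinetic TNB absorbance, 405 nm filter. Four-parameter Hill fit across titration.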
HCMV inh: inhibitors of human cytomegalovirus; actives 4.5% (n = 410,000); activity change, negative = inhibition, % at 57.5 µM; HFF cells, HCMV-luciferase reporter, 72 h; active compounds read low; in the data active = activity change below about -60%; inconclusive = no clear call, values can overlap the other calls; inactive = above about -39%
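Two compound doses tested in HFFs infected with HCMV-luciferase, MOI 1 PFU/cell, 72 h at 37C. Lysate luminescence read with OneGlo; data normalized against buffer-only and 10uM Salinomycin inhibitor controls.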
HCV inh: HCV inhibition. actives 3.4% (n = 340,000). Huh7.5.1 HCVcc-Cre infection, luciferase reporter, 44 h. Potency, µM (series often up to 41.8 µM), hits mostly inhibitors
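Cells seeded at 1,000/well and cultured 4 h, then compounds added followed by HCVcc-Cre virus (~0.5 moi). After 44 h further culture, luciferase substrate was added, plates held 15 min at room temperature, and luminescence read for 15 sec.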
SARS PLP yeast: SARS-CoV PLP inhibition in yeast. S. cerevisiae expressing SARS-CoV PLpro, growth rescue. AID 485353. actives 0.19% (n = 330,000). Potency, µM (series often up to 32.9 µM), hits mostly activators; calls by dose curve; also: nearly all actives have a fitted effect of over 55% in size
Pf growth 96h: P. falciparum growth inhibition at 96 hours; P. falciparum luciferase reporter growth, 96 h; Potency, µM (highest dose often 28.7 µM), actives largely listed as inhibitors; actives 6.9% (n = 320,000); AID 504834
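P. falciparum expressing integrated firefly luciferase, in erythrocytes at 2% hematocrit, 0.05% parasitemia, incubated with compounds 96 h at 37 C, 5% CO2. Growth inhibition read as loss of luminescence; two-generation exposure targets delayed-death apicoplast inhibitors.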
Hits are given with their value; – = inactive; ? = inconclusive; · = no result given; ! = not active in a repeat; [ ] = another dose, or the depositor's remark. Shown are actives, neighbours in structure and some others; about 15% of the full set was active somewhere. Unless noted, calls follow the shape of the dose curve; as a rule, active = well fitted curve in the direction sought with a large enough effect; inconclusive = small, poorly fitted or top-dose-only effect, or another doubt; inactive = no such curve, though single readings can be large; an effect the other way counts as inactive or inconclusive.

SMILES	Pf growth 48h	Sm TGR block	HCMV inh	HCV inh	SARS PLP yeast	Pf growth 96h
Cc1ccc(NC(=O)Cn2c(=O)n(CC3CCC(C(=O)NC(C)C)CC3)c(=O)c3sccc32)cc1 (stereo unspecified)	·	–	–	·	·	·
COc1cc(O)c(C(CCN2CCCCC2)c2ccc3c(c2)OCO3)c(OC)c1 (stereo unspecified)	0.93µM	–	–	–	–	0.47µM
COc1ccc(C(CNc2ccc(S(C)(=O)=O)cc2[N+](=O)[O-])N(C)C)cc1OC (stereo unspecified)	–	–	–	4µM	–	–
c1ccc(CN2CCN(c3nc(-c4ccccc4)nc(-n4ccnc4)n3)CC2)cc1	3.7µM	–	·	11µM	–	–
COc1cc(/C=C/c2c([N+](=O)[O-])c(=O)n(C)c(=O)n2C)cc(OC)c1OC	·	–	-67	–	–	?
O=C(CSc1nnc(NC(=O)c2ccccc2F)s1)NCc1ccco1	–	–	–	–	–	–
COc1cc2cc[n+](Cc3ccc([N+](=O)[O-])cc3)cc2cc1OC	4.65µM	–	–	–	–	3.29µM
CC1(C(=O)NS(=O)(=O)c2ccc3c(c2)CCO3)CCN1C(=O)C1(c2ccc(Cl)cc2)CCC1 (stereo unspecified)	·	·	–	·	·	·
O=C1C2CC=CCC2C(=O)N1c1ccc(NCCc2ccc(O)cc2)c([N+](=O)[O-])c1 (stereo unspecified)	–	–	–	13µM	–	?
O=C(CCCOc1ccccc1)Nc1cc(S(=O)(=O)N2CCOCC2)ccc1N1CCOCC1	?	–	–	–	–	?
CC1(C)OC(=O)C(=Cc2ccc(-c3ccc(Cl)c(C(=O)O)c3)o2)C(=O)O1	15µM	–	–	–	–	?
CCC(=O)Nc1nc2ccccc2n1Cc1ccc(C)cc1	2.9µM	–	?	–	–	–
O=C(/C=C/c1ccco1)NC(=S)Nc1cccc([N+](=O)[O-])c1	–	45µM	–	?	–	–
CC1CCCCN1S(=O)(=O)c1ccc(C(=O)Nc2ccccc2-c2nc3ccccc3[nH]2)cc1 (stereo unspecified)	1.9µM	?	–	?	–	?
O=c1oc2ccccc2n1CSc1nc2ccccc2s1	–	–	–	–	?	–
C/C(=N\NC(=O)C1CCCC1)c1ccc(Cl)cc1	–	–	–	–	–	–
COC(=O)c1ccc(-c2ccc(F)cc2)nc1C	–	–	–	–	–	–
COc1ccccc1CN1CCN(C2CCN(C(=O)NC(C)C)CC2)C(=O)C1=O	·	–	–	·	·	·
Cc1cccc(C(=O)Nc2ccc(NC(=O)CN3CCOCC3)cc2)c1	–	–	–	–	–	–
CCCc1c(O)nc(SCCN(CC)CC)[nH]c1=O	–	–	–	–	–	·
COc1ccc(NC(=O)c2ccc(Cl)c(S(=O)(=O)N3CCc4ccccc4C3)c2)cn1	1.9µM	–	-104	11µM	–	·
CCOC(=O)c1c(Nc2ccccc2OCCOC)n[nH]c1C	?	–	–	–	–	9.3µM
COC(=O)c1sccc1S(=O)(=O)N1CCN(c2cccc(C)c2)C(C)C1 (stereo unspecified)	·	–	–	·	·	·
COC(=O)CNC(c1ccccc1)c1cc(C)ccc1NS(=O)(=O)c1ccc(C)cc1 (stereo unspecified)	9.28µM	–	–	6.31µM	–	13.1µM
CSCCC(NC(=O)c1ccc(Cl)cc1Cl)C(=O)NCC(c1cccs1)N(C)C (stereo unspecified)	·	·	?	–	·	·
SMILES	Pf growth 48h	Sm TGR block	HCMV inh	HCV inh	SARS PLP yeast	Pf growth 96h
Cc1ccc(S(=O)(=O)c2c(COC(=O)c3ccccc3Cl)c(-c3ccccc3)nn2C)cc1	·	–	–	?	–	6.6µM
CCOC(=O)c1c(C)oc2ncnc(Nc3ccc(OCC)cc3)c12	·	–	–	·	·	·
Cc1ccc(/C=C/C(=O)NCc2ccc(S(N)(=O)=O)cc2)o1	–	·	?	–	–	?
CCN(CC(=O)NCc1cccs1)C(=O)/C=C/c1ccc(OC)cc1OC	–	–	–	20µM	·	–
CC(=O)Nc1ccc(S(=O)(=O)N[C@@H](C)C(=O)OCc2ccc(Cl)cc2)cc1	–	–	–	–	–	–
CCOC(=O)c1c(N)sc2c(OCC)c(Br)ccc12	–	–	–	10µM	–	–
OCCN1CCN(Cc2cccc(Oc3ccc(Cl)cc3)c2)CC1	?	–	–	11µM	–	–
O=C(COc1ccc(F)cc1Cl)Nc1cc(S(=O)(=O)N2CCOCC2)ccc1N1CCCCC1	4.1µM	–	–	?	–	2.1µM
